In PubChem BioAssay (NCATS):
Several values for one entry are separate records, joined by “and”; a condition that tells them apart may be missing. Equal entries are not always repeated. Inconclusive results are not listed. Unmarked numbers belong to inactive results. Activity calls are given as the source filed them. The call rests on the fitted dose curve; in most records, active means well fitted cell-killing curve with a large enough effect; inconclusive means small, poorly fitted or top-dose-only effect; inactive means flat fitted curve, though single readings scatter.

assay: Cell Viability - LYMP2-019 (AID 973); conditions: LYMP2-019 lymphoblastoid cell line viability; series mostly up to 92.2 µM; activity change, negative = cytotoxicity: at the top concentration; further: nearly all actives have a fitted effect of over 55% in size;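 on activity change, negative = cytotoxicity: 0% = DMSO alone and full effect = 92 µM tetraoctylammonium bromide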
Excerpt: NIH Chemical Genomics Center [NCGC]
NIH Molecular Libraries Screening Centers Network [MLSCN]
National Institutes of Environmental Health Sciences [NIEHS]
National Toxicology Program [NTP]
We have developed a 1536-well cell-based assay for quantitative high throughput screening (qHTS) against a number of cell lines to determine in vitro cytotoxicity of small molecules. This particular assay uses a human lymphoblastoid cell line (LYMP2-019) purchased from Coriell Institute for Medical Research.
NCGC Assay Protocol Summary:
The CellTiter-Glo luminescent cell viability assay (Promega) is a homogeneous method to measure the number of viable cells in culture. The end point readout of this assay is based on quantitation of intracellular ATP, an indicator of metabolic activity, using the luciferase reaction. Luciferase catalyzes the oxidation of beetle Luciferin to oxyluciferin and light in the presence of ATP. The luminescent signal is proportional to amount of ATP present.
Using the CellTiter-Glo luminescent cell viability assay, the amount of cellular ATP was measured in the lymphoblastoid cell line with complete culture medium following compound treatment for 24 hours. The assay was performed in opaque white Kalypsys 1536-well plates. In the screen, tetraoctylammonium bromide was used as positive control. Library compounds were measured for their ability to cause acute toxicity in the cell line, as reflected by a decrease in intracellular ATP levels, in a concentration-dependent manner. […] AC50 values were determined from concentration-response data modeled with the standard Hill equation.
qHTS protocol for CellTiter Glo lymphoblastoid cellular assay
[Step] [Parameter] [Value] [Description]
1. Reagent; 5 uL; 2500 lymphoblastoid cells/well
2. Time; 5 hr; 37 C incubation
4. Controls; 23 nL; Tetraoctylammonium bromide 6.4pM to 92 uM
5. Time; 24 hr; 37 C incubation
6. Reagent; 5 uL; CellTiter Glo reagent
7. Time; 30 min; Room Temperature
8. Detection; Luminescence; Viewlux plate reader
Keywords: cell viability, cytotoxicity, lymphoblastoid cell line, luminescence, NTPHTS, NTPHTS_NCGC, NIEHS, DSSTox, MLSMR, MLSCN, NIH Roadmap, qHTS, NCGC
Potency means the concentration at half of the fitted maximal effect.

Compound	activity change, negative = cytotoxicity [%]	Potency
Cc1ccc([N+](=O)[O-])cc1N	2.05	–
Cc1ccc([N+](=O)[O-])c(C)c1	-2.52	–
COC(=O)c1ccc(C)cc1	6.62	–
O=C(O)CC(C(=O)O)C(CC(=O)O)C(=O)O (stereo not given)	-0.303	–
CCCCCCCCCCCCCCC1CO1 (stereo not given)	-2.56	–
c1ccc2scnc2c1	-4.81	–
c1ccc2c(c1)c1cccc3ccc4cccc2c4c31	-2.72	–
Cc1ccc(N)c([N+](=O)[O-])c1	-13.5	–
NC1=NC(S)C2N=CN=C2N1 (stereo not given)	–	10 µM (active)
O[C@@H]([C@H](O)[C@@H](O)CBr)[C@@H](O)CBr	-5.01	–
CCO	-3.57	–
O=NO	–	inactive
CCCCC(CC)CN (stereo not given)	–	inactive
C=CC(=C)CCC=C(C)C	-6.55	–
COc1ccc2nc(N)sc2c1	-8.74	–
C=CC(=O)OCCOCCOCCOCCOC(=O)C=C	–	25.1 µM (active) and 31.6 µM (active)
O=C(O)c1ccccc1	-13.8	–
COC(=O)c1ccc(C=O)cc1	-3.28	–
O=C(/C=C/c1ccc(O)c(O)c1)O[C@@H](C(=O)O)[C@@H](OC(=O)/C=C/c1ccc(O)c(O)c1)C(=O)O	-8.99	–
CCCCCCCCO	-11.8	–

Compound	activity change, negative = cytotoxicity [%]	Potency
CC1=CC(C)(C)Nc2ccccc21	–	inactive
Cc1cccc([N+](=O)[O-])c1C	0.37	–
COc1cc(/C=C/c2ccccc2)oc(=O)c1	-7.49	–
C=C(C)C1CC=C(C)C(O)C1 (stereo not given)	-5.66	–
CN(C)CCCCCCN(C)C	-0.293	–
ClCCCl	-9.95	–
Cc1ccccc1C	–	inactive
COc1ccc(/C=C/c2cc(OC)cc(=O)o2)cc1	-2.67	–
Nc1ccc(S(=O)(=O)O)cc1	-3.78	–
COC(=O)CCCCC(=O)OC	-2.57	–
C=CCOC(=O)c1ccccc1C(=O)OCC=C	-2.04	–
C=CCc1ccc(OC)c(OC)c1	-5.74	–
C1OCOCO1	-8.42	–
CCC(O)OC(O)CC (stereo not given)	–	inactive
COc1c2ccoc2cc2oc(=O)ccc12	-9.71	–
O=C1c2ccccc2C(=O)C1c1ccc2ccccc2n1	-20.3	–
CCCCCCCCCCCCCC(=O)O	10.4	–
COCC(=O)O	-17.6	–
O=C(O)c1ccc(O)cc1O	–	inactive
CN(C)C=O	–	inactive
